# Measured values from ChEMBL document CHEMBL1201862, “PubChem BioAssay data set” (2004).
# Hit rate of the full screen: of about 400,000 compounds, about 2,100 (0.53%) were called active. Roughly 14% stayed inconclusive and do not appear here. How the calls were made is not given here. The sample as a whole holds a higher share of actives than the screen did.
# Molecular target: Ataxin-2 (Homo sapiens) (UniProt Q99700)
# Test: qHTS for Inhibitors of ATXN expression.
# Type: functional
# Ataxin-2 (Homo sapiens), sequence (Q99700 whole entry): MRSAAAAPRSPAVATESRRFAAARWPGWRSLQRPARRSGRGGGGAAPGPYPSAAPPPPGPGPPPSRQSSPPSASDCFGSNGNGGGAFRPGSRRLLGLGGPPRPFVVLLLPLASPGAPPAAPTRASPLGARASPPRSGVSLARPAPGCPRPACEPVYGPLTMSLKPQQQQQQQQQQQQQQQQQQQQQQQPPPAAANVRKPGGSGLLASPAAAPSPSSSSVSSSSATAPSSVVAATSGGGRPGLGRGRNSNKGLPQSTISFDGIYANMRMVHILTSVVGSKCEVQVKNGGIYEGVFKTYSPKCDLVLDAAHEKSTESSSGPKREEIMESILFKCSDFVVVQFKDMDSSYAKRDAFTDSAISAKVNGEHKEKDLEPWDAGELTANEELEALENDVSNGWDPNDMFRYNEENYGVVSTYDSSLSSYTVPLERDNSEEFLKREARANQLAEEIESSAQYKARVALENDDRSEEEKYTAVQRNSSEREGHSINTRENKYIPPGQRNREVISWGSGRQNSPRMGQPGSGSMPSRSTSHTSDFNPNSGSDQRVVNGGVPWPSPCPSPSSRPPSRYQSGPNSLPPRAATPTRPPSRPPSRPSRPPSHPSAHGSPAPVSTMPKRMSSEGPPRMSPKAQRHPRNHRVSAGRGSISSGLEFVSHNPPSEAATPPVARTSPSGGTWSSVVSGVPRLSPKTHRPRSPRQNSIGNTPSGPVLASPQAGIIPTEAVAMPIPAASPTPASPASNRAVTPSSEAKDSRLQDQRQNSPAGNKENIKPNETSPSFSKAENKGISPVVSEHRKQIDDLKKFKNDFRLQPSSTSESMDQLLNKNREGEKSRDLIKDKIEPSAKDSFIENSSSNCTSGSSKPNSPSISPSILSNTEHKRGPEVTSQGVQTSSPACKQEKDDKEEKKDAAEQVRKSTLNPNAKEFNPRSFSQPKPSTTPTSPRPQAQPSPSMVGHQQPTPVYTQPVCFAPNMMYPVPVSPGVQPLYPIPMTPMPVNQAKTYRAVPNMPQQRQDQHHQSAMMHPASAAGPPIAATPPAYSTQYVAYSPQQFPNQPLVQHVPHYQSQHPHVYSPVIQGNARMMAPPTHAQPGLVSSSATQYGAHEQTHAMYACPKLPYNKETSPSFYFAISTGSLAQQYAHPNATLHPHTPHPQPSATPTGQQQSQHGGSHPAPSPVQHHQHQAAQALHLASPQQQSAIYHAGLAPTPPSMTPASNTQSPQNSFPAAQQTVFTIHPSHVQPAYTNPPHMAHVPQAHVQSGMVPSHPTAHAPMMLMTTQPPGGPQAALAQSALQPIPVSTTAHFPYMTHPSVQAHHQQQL
row,Compound,Potency
1,CCN(CC)CCN1C2=C(C(=O)CC(C)(C)C2)C(c2cccc(F)c2)C2=C1CC(C)(C)CC2=O,inactive
2,Cc1ccccc1Nc1cccc2nonc12,inactive
3,O=C1[C@H](Cc2ccccc2)NCC=CC[C@@H](c2ccc(Cl)cc2)N1Cc1ccccc1,35.5 µM (active)
4,CNC(=O)C(=O)Nc1cc2c3c(c1)CCC(=O)N3CCC2,inactive
5,CCOC(=O)/C(=C\C=C1/Sc2ccccc2N1CC)C(C)=O,inactive
6,CCOc1ccc(Nc2oc(/C=C/c3cccc(OC)c3)nc2C#N)cc1,inactive
7,CC(C)CC(=O)NC(=S)NCc1ccccc1,inactive
8,O=C(OCCOc1cccc(Cl)c1)c1ccc2ncsc2c1,inactive
9,N=C1NC(=O)/C(=C/c2ccc(Br)cc2)S1,inactive
10,NC(=O)NN=C1CCN2CCCc3cccc1c32,inactive
11,CC(NC(=O)/C(C#N)=C/c1ccc(OCC(=O)O)cc1)c1ccccc1 (stereo not given),inactive
12,COc1ccc(-c2ccc3[nH]c4c(c3c2)CCN2C[C@@H]([C@H](C)O)[C@@H](N(C)C(=O)Nc3cc(Cl)cc(Cl)c3)C[C@@H]42)cc1,35.5 µM (active)
13,CC1=C/C(=N\OS(=O)(=O)c2ccccc2)C=CC1=O,31.6 µM (active)
14,CN1CCN(/N=C/c2ccc(-c3ccc([N+](=O)[O-])cc3Cl)o2)CC1,inactive
15,CCCCNC(=O)c1ccc(Cn2c(=S)[nH]c3c([nH]c4ccc(OC)cc43)c2=O)cc1,39.8 µM (active)
16,O=C(CCCn1c2ccccc2c(=O)c2ccccc21)Nc1cccc(Cl)c1,inactive
17,CCOCCCNC(=O)C(NC(=O)c1ccc2c(c1)OCO2)c1ccc(Cl)cc1 (stereo not given),inactive
18,CCOc1cc(C2c3c(-c4ccc(Br)cc4)n[nH]c3C(=O)N2c2ccc(Cl)cc2)ccc1O (stereo not given),28.2 µM (active)
19,COc1ccc(Cc2nnc(NC(=O)C3CC(=O)N(c4ccc(OC)cc4)C3)s2)cc1 (stereo not given),inactive
20,Cc1ccc2c(c1)c(=O)c1ccccc1n2CCCC(=O)Nc1ccc(C)c(F)c1,inactive
21,CCCCN=C(S)NNc1c(Cl)cc(Cl)cc1Cl,inactive
22,COc1ccc(C(=O)Nc2ccc3ccccc3c2)c(OC)c1,inactive
23,CCOC(=O)c1sc(NC(=O)c2ccoc2C)c(C(N)=O)c1C,inactive
24,O=C(c1coc(=O)c(Br)c1)N1CCC(C(O)(c2ccccc2)c2ccccc2)CC1,inactive
25,Cc1cccc(/N=C/c2cc(Br)cc(Cl)c2O)c1,inactive

row,Compound,Potency
1,CC(C)(C)NC(=O)NCc1cccnc1,inactive
2,CC(Sc1ccccc1)C(=O)NN=C1CCCCCCC1 (stereo not given),inactive
3,CC(=O)N(Cc1ccccn1)Cc1ccco1,inactive
4,Cc1ccc(C(=O)Nc2cccc(-c3nc(CNC(=O)c4ccc5ccccc5n4)c(C)o3)c2)s1,inactive
5,O=C(Nc1cccc(Cl)c1)Nc1nnc(-c2ccncc2)s1,12.6 µM (active)
6,C=CCNC(=O)/C(C#N)=C/c1c(N2CC(C)OC(C)C2)nc2ccccn2c1=O (stereo not given),inactive
7,Cc1ccc(NC(=O)CSc2nnc(-c3cc(C)on3)o2)cc1,inactive
8,O=C1C=C(Nc2cccnc2)c2ccccc2C1=O,39.8 µM (active)
9,O=C(NCCC1=CCCCC1)c1coc(=O)c(Br)c1,31.6 µM (active)
10,O=C(c1ccco1)N1CCN(Cc2cc(=O)oc3cc(O)ccc23)CC1,inactive
11,c1ccc(-c2cn3nc4c(nc3n2)CCCC4)cc1,inactive
12,S=C(NCCCN1CCOCC1)NC1CC1,inactive
13,O=C(Cn1ncc(Cl)c(Cl)c1=O)N1CCN(S(=O)(=O)c2ccc3ccccc3c2)CC1,35.5 µM (active)
14,OC[C@@H]1[C@@H](c2ccc(Cl)cc2)C(c2cccc(Cl)c2)=NN1c1ccccc1,inactive
15,CSc1nc(N2CCN(c3ccccc3Cl)CC2)c2ccccc2n1,inactive
16,O=C(O)c1ccccc1N(Cc1ccccc1)C(=O)COc1ccccc1,inactive
17,COc1ccc(CNC(=O)C/C(C)=N/NC(=O)c2ccc([N+](=O)[O-])cc2Cl)cc1,inactive
18,CC(C)c1ccc(NC2=NN=C(c3cccs3)CS2)cc1,inactive
19,Cc1ccc(Cl)c(NC(=O)COC(=O)c2ccccc2C(=O)c2ccc(Cl)c([N+](=O)[O-])c2)c1Cl,20 µM (active)
20,O=C1NC2c3c(I)sc(I)c3C(=O)C2O1 (stereo not given),39.8 µM (active)
21,O=C(CCl)N1CCN(S(=O)(=O)c2ccc3ccccc3c2)CC1,39.8 µM (active)
22,COc1ccc(CSc2nc3ccncc3n2Cc2nc(-c3ccc(OC)c(OC)c3)oc2C)cc1,39.8 µM (active)
23,CCN(CCn1cccn1)C(=O)CC1C(=O)NCCN1Cc1ccc(F)cc1 (stereo not given),inactive
24,COCCNC(=O)/C(C#N)=C/c1c(N2CCN(C)CC2)nc2c(C)cccn2c1=O,inactive
25,Cc1nn(-c2ccccc2)c(N2CCCC2)c1/C=N/Nc1ccc(S(=O)(=O)Nc2ccccc2)cc1[N+](=O)[O-],31.6 µM (active)

row,Compound,Potency
1,CN(CC(=O)Nc1ccccc1Cl)C(=O)CN1C(=O)NC(c2ccccc2)(c2ccccc2)C1=O,inactive
2,COC(=O)C1=CN(CC2CCCO2)C=C(C(=O)OC)C1c1cccc(O)c1 (stereo not given),inactive
3,COc1ccc(NC(=O)c2cc3ccccc3cc2O)cc1,inactive
4,CCCCn1c(SCCN2CCCCC2)nc2c1c(=O)n(C)c(=O)n2C,inactive
5,Cc1ccc(-c2noc(CN(C(=O)c3ccc4c(c3)OCO4)C(C)C)n2)cc1,inactive
6,CC(=O)Nc1c(-c2ccccc2)nc2ccc(Cl)cn12,inactive
7,COc1ccc(C2=NN(c3ccc(C(=O)O)cc3)C(c3ccc(OC)c(OC)c3)C2)cc1 (stereo not given),inactive
8,CCCn1nc(NC(=O)c2ccco2)c2cc3ccc(C)cc3nc21,inactive
9,Cn1cc(C(=O)N/N=C/C(Br)=C/c2ccccc2)ccc1=O,15.8 µM (active)
10,CC1C/C(=C/c2ccccn2)C(=O)/C(=C/c2ccccn2)C1 (stereo not given),11.9 µM (active)
11,CCCCCCCCCCOC(=O)Cn1c(COc2ccc(Cl)cc2)[n+](C)c2ccccc21,25.1 µM (active)
12,CCN(C(=O)COC(=O)/C=C/c1ccc2c(c1)OCO2)c1c(N)n(Cc2ccccc2)c(=O)[nH]c1=O,inactive
13,COc1ccc2c(c1)CCc1cn3nc(C)cc3nc1-2,inactive
14,Cc1cc(C(=O)COC(=O)Cc2c(F)cccc2Cl)c(C)n1C,inactive
15,N#Cc1c(-c2ccc(Cl)cc2)c2c([nH]c1=O)-c1ccccc1OC2,inactive
16,Cc1nc2c(S(=O)(=O)c3ccccc3)cnn2c(C)c1C,inactive
17,O=S(=O)(c1ccc(Cl)c(C(F)(F)F)c1)N1CCN(c2ccccn2)CC1,inactive
18,O=S(=O)([N-]c1nc2ccccc2nc1-[n+]1ccn(Cc2ccccc2)c1)c1ccccc1,inactive
19,CC[C@@H](C)[C@H](NC(=O)OC(C)(C)C)c1nnc(S(=O)(=O)Cc2cc(C)ccc2C)o1,39.8 µM (active)
20,Cc1ccnc(NC(=O)CCC(=O)N(CC(=O)NC2CCCCC2)C2CCCC2)c1,inactive
21,Cc1ccc(C(=O)O)cc1N1C(=O)c2cccc3c([N+](=O)[O-])ccc(c23)C1=O,inactive
22,Cc1nc(NCC2CC2)c2nnn(Cc3ccccc3)c2n1,inactive
23,CCCn1c(O)nnc1SCC(=O)N(C1CCCCC1)C1CCS(=O)(=O)C1 (stereo not given),inactive
24,O=[N+]([O-])c1ccc(C2(O)C[N+](c3ccccc3)=C3SCCN32)cc1 (stereo not given),inactive
25,CCOCCCn1/c(=N/C(C)=O)c(C#N)cc2c(=O)n3cccc(C)c3nc21,inactive

row,Compound,Potency
1,CCOc1ccc(C(=O)C2=C(O)C(=O)N(c3ncccn3)C2c2ccc(C)cc2)cc1 (stereo not given),inactive
2,O=C(O)c1ccc(N2C(=O)CC(SC(=NCc3ccc4c(c3)OCO4)Nc3ccc(F)cc3)C2=O)cc1 (stereo not given),inactive
3,COc1ccc(NS(=O)(=O)c2cc(NC(=O)c3cc(=O)c4ccccc4o3)ccc2OC)cc1,inactive
4,CC1(Cc2ccccc2Cl)C(=O)Nc2cc(-c3ccccc3Cl)ccc21 (stereo not given),39.8 µM (active)
5,O=C1N=C(Nc2nc3ccccc3[nH]2)c2ccccc21,inactive
6,CCCc1cc(=O)oc2cc(OCC(=O)NCCN3CCOCC3)c(Cl)cc12,inactive
7,O=C(O)CN1C(=O)C2C3CCC(C3)C2C1=O (stereo not given),inactive
8,O=C(NC(=S)N1CCN(c2ccc(Cl)cc2[N+](=O)[O-])CC1)c1cccs1,17.8 µM (active)
9,CN(C)c1ccc(N=Nc2nc3ccccc3n2C)cc1,inactive
10,CCN1CCN(C(c2cccs2)C(C)NC(=O)C(C)C)CC1 (stereo not given),inactive
11,CCCCCCn1c(=O)n2n(c1=O)[C@@H]1CN(S(=O)(=O)c3ccc(C)cc3)C[C@]1(O)[C@@H](OC(=O)NCc1ccccc1F)C2,35.5 µM (active)
12,CCN(CC)C(=O)C1=C(C)N(Cc2ccc(C(C)(C)C)cc2)C(=O)C(CC(=O)NC(c2ccccc2)c2ccccc2)C1 (stereo not given),28.2 µM (active)
13,Cc1cc(Oc2nc3c(C)cccn3c(=O)c2/C=C(\C#N)S(=O)(=O)c2ccccc2)ccc1Cl,39.8 µM (active)
14,CCN(CCCNC(=O)c1cc(Nc2ccccc2OC)nc2ccccc12)c1cccc(C)c1,inactive
15,COc1ccccc1Oc1ccc(N/C=C/C(=O)c2ccco2)cc1,inactive
16,O=C(O)c1cc2ccc(O)cc2oc1=O,inactive
17,COCCCNc1nc2c(-c3cccc(C)c3)nnn2c2ccccc12,inactive
18,Cc1ccc(NC(=O)COC(=O)c2c[nH]c3ccccc23)cc1C,inactive
19,Cc1cc(C)n(-c2nc(NCCCN(C)C)c3c4c(sc3n2)CCCC4)n1,25.1 µM (active)
20,C#Cc1ccc(CN2CCC(Oc3cc(C(=O)NC4CC4)ccc3OC)CC2)cc1,inactive
21,CC(C)=CCc1c(O)c(CC=C(C)C)c2occ(-c3ccc(O)cc3)c(=O)c2c1O,39.8 µM (active)
22,c1ccc(C(c2cccs2)c2c[nH]c3ccccc23)cc1 (stereo not given),39.8 µM (active)
23,CCCc1cc(=O)oc2c(CN3CCCC3)c(O)c(Cl)cc12,inactive
24,CN(C(=O)CSc1nnc(-c2cccs2)n1N)c1ccccc1,inactive
25,CC1CC1C(=O)OCC(=O)c1c(N)n(C)c(=O)n(C)c1=O (stereo not given),inactive
